According to PubChem BioAssay AID651640 (Broad Institute, 2012):
The campaign covered roughly 350,000 compounds. About 6,000 (1.7%) were called active. Not shown: some 5% with an inconclusive outcome. Rule as the data show it: active = CPE inhibition above about 20% (passing the limit was not always enough); inconclusive = no clear call, values can overlap the other calls; tested in BHK-21 cells. Shown is part of a subset that was picked to be rich in actives.

Assay: inhibitors of DENV2 cytopathic effect, primary screen, cell-based, plate reader, single concentration (AID 651640);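 also: 0% = median of neutral control wells and 100% = median of positive control wells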
Details: DENV2-infected cells, cytopathic effect rescue, at 9.99 µM, hits give high values

| Compound | CPE inhibition |
| --- | --- |
| CCCNC(=O)N1[C@H](CO)[C@H](c2ccccc2)[C@H]1CNC(=O)C1CCCCC1 | -12% (inactive) |
| CN(C)C(=O)C[C@@H]1C[C@@H]2c3cc(NC(=O)NC4CCCCC4)ccc3O[C@@H]2[C@H](CO)O1 | -9.26% (inactive) |
| CC(C)NC(=O)N(C)C[C@@H]1Oc2ncc(C3=CCCCC3)cc2C(=O)N([C@H](C)CO)C[C@@H]1C | 4.71% (inactive) |
| O=C(C[C@@H]1CC[C@H]2[C@@H](COC[C@@H](O)CN2C(=O)Nc2ccc(F)cc2)O1)NCC1CC1 | -0.669% (inactive) |
| O=C(NCC[C@H]1CC[C@@H](NC(=O)c2ccncc2)[C@@H](CO)O1)Nc1ccc(Cl)cc1 | 3.84% (inactive) |
| CCN1CCN(C(=O)N(Cc2ccc(Cl)cc2)S(=O)(=O)c2ccc(C)cc2)CC1 | -3.82% (inactive) |
| O=C(CN1CCc2cc3c(cc2C1)OCCCO3)Nc1ccccc1 | 28.1% (active) |
| C[C@H](CO)N1C[C@H](C)[C@@H](CN(C)CC2CC2)Oc2ccc(NC(=O)Nc3ccccc3)cc2CC1=O | 7.45% (inactive) |
| COCC#Cc1cnc2c(c1)C(=O)N([C@@H](C)CO)C[C@@H](C)[C@H](CN(C)C(=O)C1CCOCC1)O2 | 4.93% (inactive) |
| C[C@]1(C(=O)NCCc2c[nH]c3ccccc23)C=C[C@@H](Cc2ccccc2)N1C(=O)c1ccccc1 | 40.2% (active) |
| O=C(C1CCN(S(=O)(=O)c2ccc(Br)s2)CC1)N1CCN(c2ccccc2)CC1 | -4.17% (inactive) |
| COCC#Cc1ccc([C@H]2[C@H](CO)N3CCCCN(Cc4ccncc4)C[C@@H]23)cc1 | 3.44% (inactive) |
| Cc1nc(N)nc(SCc2ccc([N+](=O)[O-])cc2)c1N | 5.04% (inactive) |
| COc1cc(F)c(C2=CC(=O)CC(C)(C)C2)cc1F | 26.9% (active) |
| COCC(=O)N(C)C[C@@H]1Oc2ncc(-c3ccccc3OC)cc2C(=O)N([C@@H](C)CO)C[C@@H]1C | 0.798% (inactive) |
| Cc1cccc(NC(=O)COC(=O)CCc2ccccc2)c1C | 0.193% (inactive) |
| O=C(Nc1ccc(CN2CCOCC2)cc1)c1cc(Cl)ccc1Cl | 0.583% (inactive) |
| COCC#Cc1cnc2c(c1)C(=O)N([C@@H](C)CO)C[C@@H](C)[C@@H](CN(C)C(=O)Nc1ccccc1OC)O2 | 8.53% (inactive) |
| COc1ccc(NC(=O)N(C)C[C@@H]2Oc3c(NC(=O)Nc4cccc5ccccc45)cccc3C(=O)N([C@@H](C)CO)C[C@H]2C)cc1 | 23.2% (active) |
| Cc1cccn2c(CNCC(C)Oc3cccnc3)c(C(=O)N3CCOCC3)nc12 (stereo unspecified) | 5.69% (inactive) |
| CCNC(=O)C[C@@H]1CC[C@@H]2[C@H](COc3ccc(NC(=O)Nc4cccc(C)c4)cc3C(=O)N2C)O1 | -13.2% (inactive) |
